Results reported in PubChem BioAssay AID2253 (Southern Research Specialized Biocontainment Screening …, 2010).
About 1,300 (59%) of roughly 2,200 compounds were called active. How the calls were made is not given here. So high a share suggests a set chosen from earlier hits. A selection follows. Measured potencies and affinities stand elsewhere.

test: THP-1 cell cytotoxicity, dose response, cytotoxicity control for Salmonella PhoP regulon inhibitors, S. typhimurium screen hits (AID 2253); conditions: THP-1 viability, CellTiter-Glo luminescence, 72 h; series mostly up to 50 µM

SMILES | outcome
O=C1c2ccccc2C(=O)N1Cc1nc(-c2ccccn2)no1 | inactive
O=C1c2ccccc2C(=O)N1CCCc1nc(-c2ccccn2)no1 | inactive
CCOc1cc(CNn2cnnc2)ccc1OCC(=O)NC1CCCCC1 | inactive
Cc1ccccc1OCC(=O)N/N=C/c1ccco1 | inactive
O=C(COC(=O)/C=C/c1ccco1)Nc1cccc([N+](=O)[O-])c1 | inactive
CCOC(=O)/C=C1\SCC(=O)N1CC(=O)NC1CCCCC1 | inactive
Cc1cc(C)c(NC(=O)COc2ccccc2C(=O)Nc2ccc3c(c2)oc2ccccc23)c(C)c1 | inactive
CCn1c(Cc2ccccc2)nnc1SCC(=O)Nc1ccc(S(N)(=O)=O)cc1 | inactive
N/C(=N\OC(=O)COc1ccc(Cl)cc1)c1cccnc1 | inactive
c1ccc(CCNc2nc3ccccc3s2)cc1 | inactive
Cc1ccc(C(=O)Oc2ccc(C(=O)COC(=O)c3cnccn3)cc2)cc1 | inactive
COc1ccc(/C=C/C(=O)NCCc2nc3ccccc3[nH]2)cc1 | inactive
Nc1nnc(SCc2ccc(F)cc2Cl)s1 | inactive
O=C(CSc1nnc(-c2cccnc2)o1)OC1CCCCC1 | inactive
C/C(=N/NC(=O)Cc1cccn1C)c1ccccc1 | inactive
Cc1oc(CC(C)C)c(CN)c1C(=O)O | inactive
CCOc1ccccc1Nc1nc2ccccc2n2cnnc12 | inactive
CCCn1c(N)nc2ccccc21 | inactive
Cn1c(-c2ccc(N)cc2)nc2ccccc21 | inactive
CCCNC(=O)CN(C1CCCCC1)S(C)(=O)=O | inactive
O=C(CSc1n[nH]c(=O)[nH]c1=O)N/N=C/c1ccccc1 | inactive
COc1cc([N+](=O)[O-])ccc1NC(=O)CN(C)C | inactive
CC1CCc2cc(F)cc3c(=O)c(C(=O)O)cn1c23 (stereo not drawn) | inactive
CCN1C(=O)N/C(=C/c2ccc(Sc3ccc(C)cc3)o2)C1=O | inactive
COc1nccnc1NS(=O)(=O)c1ccc(NC(=S)NC(=O)c2cccnc2)cc1 | inactive
O=C(Nc1cccnc1)c1cc(F)cc(F)c1 | inactive

SMILES | outcome
COc1nsnc1NS(=O)(=O)c1ccc(NC(=S)NC(=O)c2cccnc2)cc1 | inactive
Cc1cccc(C(=O)NC(=S)Nc2ccc(N3CCOCC3)cc2)c1 | inactive
COC(=O)Cc1ccc(NC(=S)N2CCN(c3ccc(F)cc3)CC2)cc1 | inactive
O=C(Nc1ccccc1)Oc1ccc[nH]c1=O | inactive
CCCOc1ccc(C(=O)N2CCCC2C(=O)O)cc1 (stereo not drawn) | inactive
O=C(Nc1ccccn1)NC1CCCCC1 | inactive
CC(C)Nc1cc(C(F)(F)F)nc(-c2ccccn2)n1 | inactive
O=C(Nc1ccsc1C(=O)NC1CCCCC1)c1ccccc1 | inactive
COc1ccccc1NCCC(=O)OCC(=O)NC1CCCCCC1 | inactive
C/C(=N\NC(=O)c1ccccc1)c1ccc2c(c1)OCO2 | inactive
O=S(=O)(c1ccc(NC(=S)Nc2ccc3c(c2)OCO3)cc1)N1CCOCC1 | inactive
O=C(Nc1nccs1)c1cc(-c2ccco2)nc2ccccc12 | inactive
COc1ccc(-c2cc(C(=O)Nc3ccc(S(=O)(=O)Nc4ncccn4)cc3)c3ccccc3n2)cc1 | inactive
N#CCCN(C(=O)CN1C(=O)NC2(CCCC2)C1=O)c1ccccc1F | inactive
O=C(CSc1nnc(Cc2ccccc2)o1)NCCc1ccccc1 | inactive
c1ccc(CSc2nnc(-c3ccncc3)o2)cc1 | inactive
O=C(NCCc1ccccc1)c1ccc2nc(-c3ccco3)c(-c3ccco3)nc2c1 | inactive
CCn1cc(C(=O)O)c(=O)c2cc(F)c(N3CCN(C(=S)NC(=O)c4cccc(F)c4)CC3)cc21 | inactive
Cc1ccc(C(=O)c2ccccc2C(=O)O)c(O)c1 | inactive
Cc1cc(C)cc(-n2c(C)cc(C=C(C#N)C#N)c2C)c1 | inactive
CCN(c1ccc(OCC(=O)OCC(=O)Nc2ccc(F)c(F)c2F)cc1)S(=O)(=O)c1ccccc1 | inactive
NC1CCN(c2nc3c(cc2F)c(=O)c(C(=O)O)cn3-c2ccc(F)cc2F)C1 (stereo not drawn) | inactive
CCOC(=O)C1=C(C)NC(=S)NC1c1ccc(OC(=O)c2ccco2)cc1 (stereo not drawn) | inactive
CCNC(=O)NC1(C(=O)Nc2ccc3c(c2)OCCO3)CCCCC1 | inactive
O=C(Nc1nc2ccc(SC(F)F)cc2s1)c1ccc2c(c1)S(=O)(=O)c1ccccc1C2=O | inactive
Cc1nn(C)c(C)c1S(=O)(=O)N1CCC(C(=O)NC2CCCCC2)CC1 | inactive

SMILES | outcome
Cc1cccc(N2CCN(CC(=O)Nc3nccs3)CC2)c1C | inactive
O=c1cc(Cc2ccccc2)[nH]c(=S)[nH]1 | inactive
CC1CCc2c(N3CCC(O)CC3)c(F)cc3c(=O)c(C(=O)O)cn1c23 (stereo not drawn) | inactive
CC1(C)CC(=O)C=C(Nc2ccc(Br)cn2)C1 | inactive
Cc1nn(CCOc2ccccc2)c(=O)n1-c1ccc(F)cc1 | inactive
CCCn1c(NCCO)nc2ccccc21 | inactive
CCCn1c(/N=C/c2ccc3c(c2)OCO3)nc2ccccc21 | inactive
CC(Cl)C(=O)NNc1cccc(Cl)n1 (stereo not drawn) | inactive
S=c1nc(C2CCCCC2)[nH][nH]1 | inactive
Cc1cc(C)n2c(SCC(=O)NCc3ccco3)nnc2n1 | inactive
COc1ccc(C(=O)C(CO)Oc2ccccc2OC)cc1OC (stereo not drawn) | inactive
CCS(=O)(=O)Nc1cc(C(=O)OC)ccc1C(=O)OC | inactive
CCCCOC(=O)CSc1nc2c(c(=O)[nH]c(=O)n2C)n1C/C=C(\C)Cl | inactive
Cc1ccc(NC(=O)c2ccccc2)s1 | inactive
Brc1cccc(CNCc2cccs2)c1 | inactive
Cc1cc(C(=O)NCc2cccs2)cs1 | inactive
CCN(CC)Cc1c[nH]c2c(C(=O)OC)cccc12 | inactive
COCCn1c(-c2ccccc2F)n[nH]c1=S | inactive
CN1CCCC(OC(=O)c2ccc3c(c2)OCCO3)C1 (stereo not drawn) | inactive
O=C(CCN1CCCCC1)NCC1OCCc2ccccc21 (stereo not drawn) | inactive
O=C(CCNS(=O)(=O)c1cccc2nsnc12)Nc1ccc2c(c1)OCCO2 | inactive
S=c1[nH]nc(Cc2cccc3ccccc23)o1 | inactive
c1coc(CNc2c3c(nc4ncnn24)CCCC3)c1 | inactive
CCOc1ccc(CCNC(=O)c2cc3sc(Cl)cc3n2C)cc1OCC | inactive
CCN1CCN(C(=O)c2ccc(COc3ccc(Cl)cc3)o2)CC1 | inactive
CCOc1ccc(/C=N/O)cc1 | inactive
